Screening results as filed in PubChem BioAssay.
IDE cell inh: inhibitors of human insulin-degrading enzyme in cells; HEK cells, FAbetaB cleavage, fluorescence polarization; inhibition, % at 5.59 µM; actives 0.41% (n = 320,000);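 active = percent inhibition above the average of all tested compounds plus 3 SD, set per screening campaign, cut at about 16% in these data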;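 note: IDE supplied by intact live HEK cells; FP after avidin binding of uncleaved biotin substrate so inhibition keeps polarization high; 0% = DMSO wells and 100% = 60 µM reference IDE inhibitor Ii1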
CHT inh: human CHT choline transport inhibition | Q9GZV3 | B-score at 10 µM | AID 488975 | actives 0.86% (n = 310,000) | CHT-expressing cells, membrane potential dye, choline response; stronger effect = lower value;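 active = B-score over 3 SD under the library average, and starting fluorescence ratio not unusually high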;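 note: choline stimulus applied at its EC90 after an EC20 pre-addition; B-score computed on integrated fluorescence ratio after choline addition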
CHT PAM: allosteric activators of human choline transporter CHT; Q9GZV3; CHT-expressing cells, membrane potential dye, choline EC20; stronger effect = higher value; LV-AA mutant CHT in HEK293 cells; B-score at 10 µM; actives 0.49% (n = 310,000); AID 488977;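 active = initial fluorescence not abnormally high and integrated response B-score, plate-corrected, over 3 SD above library mean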
IDE act: activators of human insulin-degrading enzyme in cells; P14735; HEK cells, FAbeta-B cleavage, fluorescence polarization; 0% vehicle, 100% cell-free pure enzyme wells; activation, % at 5.96 µM; actives 0.073% (n = 340,000);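 active = activation above the mean of all tested compounds plus 3 SD, set per screening campaign, cut at about 17% in these data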
ANO1 activ: mouse TMEM16A channel activation, primary screen | Q8BHY3 | HEK293 TMEM16A/YFP-H148Q/I152L, iodide quench fluorescence; stronger effect = lower value | B-score at 10 µM | actives 0.3% (n = 340,000) | AID 623877;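 active = fluorescence-ratio B-score plate-corrected deviation score at least 3 library SD below zero, with starting fluorescence score within 5 deviations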;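 note: channel opened by trigger with iodide after compound preincubation; score built on the fluorescence ratio of max minus min over baseline; more negative score means more quench and so TMEM16A activation or potentiation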
TMEM16A inh: inhibitors of mouse TMEM16A calcium-activated chloride channel | normalized B-score (activity score, 25-100; higher = stronger inhibition) at 10 µM | AID 588511 | Q8BHY3 | actives 1.2% (n = 310,000) | HEK293 TMEM16A/YFP iodide influx fluorescence, ionomycin;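 active = ratio plate-corrected score three or more library SD toward inhibition, starting fluorescence score within five deviations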;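 note: score derived from kinetic fluorescence span divided by baseline fluorescence per well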
CHT block conf: human CHT inhibition, confirmatory screen. shares compounds with CHT inh. CHT-expressing cells, choline membrane potential dye; LV-to-AA substituted CHT, HEK293 cells. CHT activity remaining % of control (stronger effect = lower value), % at 10 µM. actives 70% (n = 2,400). AID 493221;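 active = choline transporter activity left, mean of duplicates at 10 µM, below buffer-only control mean minus 3 SD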;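 note: depolarization triggered by choline at its EC90 following an EC20 pre-addition; 0% = hemicholinium-3 full block and 100% = buffer-only control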
HEK293 CHT ctr: CHT inhibitor counter-screen hit in parental HEK293 cells | membrane potential dye, choline response; active = decrease or increase beyond buffer ±3SD | shares compounds with CHT inh | AID 493222 | actives 4% (n = 2,400) | membrane potential ratio readout (active if shifted either direction beyond buffer ±3SD; no single direction) at 10 µM;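 note: parental cells lack the transporter so any hit is non-specific; ratio is peak minus trough fluorescence over baseline after EC90 choline challenge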
* marks the source's active call; other numbers are inactive results; i = inactive; nt = not tested or not shown. In the library only some 2.7% were active in any assay of this set; here they are far more common.

SMILES	IDE cell inh	CHT inh	CHT PAM	IDE act	ANO1 activ	TMEM16A inh	CHT block conf	HEK293 CHT ctr
CC(=O)c1ccc(S(=O)(=O)Nc2ccccc2C(=O)NC2CC2)cc1	-2	nt	nt	1	i	nt	nt	nt
O=C(c1ccco1)N1CCN(C(=O)c2cc(-c3ccccc3)nc3ccccc23)CC1	3	i	i	0	i	i	nt	nt
COc1cc(NC(=O)COC(=O)Cn2cnc3c2c(=O)n(C)c(=O)n3C)cc(OC)c1	4	nt	nt	1	i	nt	nt	nt
CN(C)c1ccc(C2/C(=C(/O)c3ccccc3)C(=O)C(=O)N2CCCC(=O)O)cc1 (centres undefined)	-2	-6.6*	i	-3	i	i	i	i
Cc1cccc(C)c1NC(=O)CN(C)C(=O)c1ccc2c(=O)n3c(nc2c1)CCC3	-2	nt	nt	-1	i	nt	nt	nt
Cc1ccc(Cl)cc1N1CCN(C(=O)Cc2c(C(=O)O)[nH]c3ccc(Cl)cc23)CC1	-1	-7.6*	i	0	i	i	55%*	i
CC(=O)Nc1ccc(NC(=O)c2ccc(COc3ccc(C)cc3)o2)cc1	0	i	i	-4	i	i	nt	nt
CN(Cc1cnn(C)c1)C(=O)CC1C(=O)NCCN1Cc1cccc(Oc2ccccc2)c1 (centres undefined)	-2	i	i	5	i	i	nt	nt
CCCN1Cc2cccc(C(=O)Nc3ccc(-c4nc5ccccc5[nH]4)cc3)c2C1=O	6	i	i	-6	i	i	nt	nt
O=C1OCCC1Sc1nc(-c2ccccc2)cs1 (centres undefined)	5	-9.1*	i	0	i	i	39%*	i
COc1cc(C(CCN2CCCC(C)C2)c2c(OC)cc(OC)c3c(-c4ccccc4)cc(=O)oc23)cc(OC)c1OC (centres undefined)	2	-8.7*	i	4	i	i	22%*	i
CCCCc1cc(O)c(CCCC)c(O)c1	4	-5.2*	i	-4	i	100*	67%*	i
COc1ccc(C(=O)N/N=C/c2ccc(OC(=O)c3ccccc3)cc2)cc1	3	i	i	1	i	i	nt	nt
O=c1cc(CNc2ccc(Br)cc2)nc2sccn12	4	-5.4*	i	-1	i	i	59%*	i
O=C(O)c1cnnc2ccccc12	nt	nt	nt	-4	i	nt	nt	nt
CC1CN(C(=O)c2cc(S(=O)(=O)N(C)c3ccc(F)cc3)ccc2Cl)CC(C)O1 (centres undefined)	-2	i	i	4	i	i	nt	nt
CCC(C)NCCOCCOc1ccccc1-c1ccccc1 (centres undefined)	8	-5.8*	i	3	i	i	48%*	-15*
COc1ccc2c(c1)OC[C@H]1[C@H]2N2C(=O)CN(Cc3ccc(C)cc3)C(=O)[C@@]2(C)[C@H]1c1ccccc1	5	nt	nt	0	i	nt	nt	nt
OC(C#CCCN1CCCCC1)(c1ccccc1)c1ccccc1	5	i	i	nt	i	i	nt	nt
CCCOc1cccc(C(=O)NCCNC(=O)c2cnccn2)c1	4	i	i	-1	i	i	nt	nt
Nc1nc2c(s1)CCc1ccccc1-2	3	i	i	-8	i	i	nt	nt
O=C(N/N=C/c1cccc(Oc2ccccc2)c1)c1cccc(O)c1	nt	-5.3*	i	-4	i	i	67%*	i
Cc1ccc(C(=O)Nn2c(O)c(C=C3N=c4ccccc4=N3)sc2=S)cc1	11	i	i	-7	i	i	nt	nt
Cn1cc([N+](=O)[O-])c(C(=O)N/N=C/c2cc3c(cc2Br)OCO3)n1	3	-9.1*	i	-3	i	i	i	i
CCCn1c2ccccc2c2cnn(CC(=O)NCCCN3CCCC(C)C3)c(=O)c21 (centres undefined)	3	-6.6*	i	6	i	i	26%*	i
SMILES	IDE cell inh	CHT inh	CHT PAM	IDE act	ANO1 activ	TMEM16A inh	CHT block conf	HEK293 CHT ctr
COc1cc(C(CCN2CCCCC2)c2c(OC)cc(OC)c3c(-c4ccccc4)cc(=O)oc23)cc(OC)c1OC (centres undefined)	0	-8.1*	i	3	i	i	44%*	i
COc1ccc(Cl)cc1NC(=O)C[n+]1cccc(C)c1	-1	-8.1*	i	5	i	i	40%*	i
CC1(C(=O)N2CCC(CC3CC(c4cccc(Br)c4)=NO3)(C(=O)NCC3CCCCC3)CC2)CC1 (centres undefined)	3	i	i	-1	i	i	nt	nt
CN(NS(=O)(=O)c1ccc(Br)cc1)c1nc(C(F)(F)F)nc2ccccc12	6	-5.6*	i	0	i	25*	i	i
CN(Cc1ccccc1)S(=O)(=O)c1ccc2[nH]cc(C(=O)NCC3CCCO3)c(=O)c2c1 (centres undefined)	11	-10*	i	1	i	i	43%*	i
O=C(COC(=O)c1ccccc1Oc1ccccc1)NCc1ccco1	6	-5.4*	i	1	i	i	i	i
CCOc1ccc2ncc(S(=O)(=O)c3ccccc3)c(N3CCC4(CC3)OCCO4)c2c1	-1	i	i	nt	nt	i	nt	nt
O=C(COC(=O)c1cc(S(=O)(=O)N2CCOCC2)ccc1F)NCCc1ccc(F)cc1	1	nt	nt	3	i	nt	nt	nt
Cc1ccc(OCC(=O)NC2CCCC(C)C2C)c([N+](=O)[O-])n1 (centres undefined)	2	nt	nt	4	i	nt	nt	nt
Cc1ccc(C(c2nnnn2C(C)(C)C)N2CCN(C3CCCC3)CC2)cc1 (centres undefined)	-5	i	i	5	i	i	nt	nt
CC(C)=CCN1CCN(Cc2cn(C(C)C)c3ccccc23)CC1CCO (centres undefined)	-1	-5*	i	3	i	i	40%*	i
CC1(C(=O)N2CCC(CC3CC(c4ccc(Cl)cc4)=NO3)(C(=O)NCC3CCCCC3)CC2)CC1 (centres undefined)	-5	-5.2*	i	0	i	i	71%*	i
CCN(CC)CCNC(=O)c1ccc(N2CCCCC2)c(NS(=O)(=O)c2ccc(C)cc2)c1	-1	-5.6*	i	2	i	i	49%*	4*
N#CC(C#N)=C1CCCc2sccc21	nt	nt	nt	9	i	nt	nt	nt
CC(=O)c1cc2c(cc1NC(=O)Cc1ccsc1)OCO2	9	nt	nt	3	i	nt	nt	nt
CCN1CCN(C(=O)CCc2nc3ccccc3n2-c2ccccc2)CC1	8	-6.1*	i	-1	i	i	40%*	i
Cc1cc(Cl)ccc1OCCCC(=O)N1CCN(C(=O)c2ccco2)CC1	8	-5.3*	i	-6	i	i	68%*	i
